Among the data in paper PMC8384837, “Expanding the binding specificity for RNA recognition by a PUF domain” are binding signal values, retold here.

The test has as its target PUM1 PUF domain R1-RGN (Homo sapiens, UniProt Q14671 828-1176, S863R;R864G;Q867N). The test is described as follows: yeast three-hybrid, YBZ-1, SC-Leu-His + 0.5 mM 3-AT, 4 days. Conditions: tags: N-Gal4 AD-HA kept; label: inside an RPR1-promoter hybrid RNA with tandem MS2 sites; ssRNA. In outline:
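Repeat regions from input (SC-Leu) and selection (SC-Leu-His + 0.5 mM 3-AT) plates were PCR-amplified and Illumina-sequenced after four days of growth. The cells were strain YBZ-1 with a LexA–MS2 coat fusion and a HIS3 reporter, co-expressing Pumilio-1 PUF domain libraries and matching RNA elements from a centromeric plasmid. The interaction score is the log change in variant frequency from input to selection, taken in log2 with a pseudocount of 1 for absent variants.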
Regarding “GGCUAGAACUAGUGGAUCCCCCGGCGCCCGGCGGCUCGAGCCCGGGUAAGUGUAAAUUGUCUGCAUGCCGCCGGGCGCCAUGCCUGCAGGUCGACUCUAGAAAACAUG”, the binding signal was 2.37 log2 enrichment (interaction score).
As to “GGCUAGAACUAGUGGAUCCCCCGGCGCCCGGCGGCUCGAGCCCGGGUAAGUGUAAAUGGUCUGCAUGCCGCCGGGCGCCAUGCCUGCAGGUCGACUCUAGAAAACAUG”, the binding signal was 0.76 log2 enrichment (interaction score).
The value for “GGCUAGAACUAGUGGAUCCCCCGGCGCCCGGCGGCUCGAGCCCGGGUAAGUGUAAAUCGUCUGCAUGCCGCCGGGCGCCAUGCCUGCAGGUCGACUCUAGAAAACAUG” was 1.85 log2 enrichment (interaction score).
